Screening results from PubChem BioAssay.
An excerpt weighted towards active compounds, which were near 3% of everything screened.
C2C12 statin: suppression of simvastatin myotoxicity | C2C12 myotubes + simvastatin, ATP luminescence, 48 h; scaled: DMSO 0, geranylgeraniol control 100 | rescue of ATP level, % at 7.49 µM | actives 0.78% (n = 330,000);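 active = mean ATP rescue above about 67%, or every replicate alone reaching that limit, limit read from the data, passing the limit was not always enough; inconclusive = no clear call, values can overlap the other calls; inactive = mean under the limit and some replicate under it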;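 note: myotubes were challenged with 10 µM simvastatin during compound exposure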
MITF act: increases MITF-driven TRPM1 promoter luciferase signal; SK-MEL-5 TRPM1-promoter luciferase, 24 h; % of positive control, neutral wells = 0; actives 0.75% (n = 300,000); activation, % at 12.5 µM;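 active = mean activation of at least 80% with every replicate also reaching 80%; inconclusive = mean reaches 80% but some replicate falls short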;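 note: 0% = neutral control wells and 100% = parthenolide positive control wells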
esBAF inh: SWI/SNF esBAF complex inhibition; mouse ES cells, Bmi1-luciferase knock-in reporter, 24 h; 100% = twice the neutral-well signal; reporter increase, % at 12.5 µM; actives 2% (n = 350,000); AID 602393; in the data active = activation above about 40%; inconclusive = no clear call, values can overlap the other calls;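 note: 0% = median of the plate's neutral control wells and 100% = double that signal; a rise in the Bmi1 reporter signal indicates esBAF inhibition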
Wnt act: Wnt/beta-catenin pathway activation; activation, % at 9.35 µM; Wnt/beta-catenin reporter cell assay, activator, plate reader; actives 1.2% (n = 300,000); in the data active = activation above about 30%, passing the limit was not always enough; inconclusive = no clear call, values can overlap the other calls;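 note: 0% = neutral control wells and 100% = positive control wells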
* = called active by the depositor; ? = inconclusive; / = not tested or not shown.

SMILES | C2C12 statin | MITF act | esBAF inh | Wnt act
C[C@H]1CN([C@@H](C)CO)C(=O)Cc2cc(NC(=O)C3CC3)ccc2O[C@@H]1CN(C)C(=O)Nc1ccc2c(c1)OCO2 | -2 | / | -6 | /
C[C@@H]1CN([C@@H](C)CO)C(=O)c2cc(NC(=O)Nc3cccc4ccccc34)ccc2O[C@@H]1CN(C)Cc1ccc(C(=O)Nc2ccccc2N)cc1 | 137* | / | -16 | /
CCOc1ccccc1-n1nnnc1SCC(=O)OC | 9 | 2 | 10 | -1
CCCNC(=O)Cn1c(=O)n(CC(=O)N2CCCCC2)c(=O)c2sccc21 | 3 | 1 | -9 | 2
O=C(NCCc1c[nH]c2ccccc12)c1ccccc1 | -7 | 12 | 30 | -1
CN1CCN(/N=C/c2ccc(OCc3ccccc3)cc2)CC1 | 3 | 85* | 40 | 16
O=C(NCc1ccco1)C1Cc2ccccc2CN1S(=O)(=O)c1ccccc1F (centres undefined) | 67* | 2 | 2 | -2
COc1ccc(-c2noc(CCCC(=O)NCCc3ccccc3)n2)cc1OC | 151* | 1 | -45 | -4
COC(=O)c1ccc(CN2CCC(CO)(Cc3ccccc3Cl)CC2)cc1 | -5 | 3 | 0 | -1
CCNC(=O)C[C@H]1CC[C@H]2[C@H](COc3ccc(NC(=O)c4cccc(OC)c4)cc3C(=O)N2C)O1 | -7 | / | 4 | /
O=C(NCCc1cccc(Cl)c1)c1ccc2c(c1)OCO2 | / | 27 | / | 45*
O=C(C=Cc1ccccc1)c1cccs1 | / | 9 | / | 8
CCN(CC)C(=O)c1cn(-c2ccccc2)nc1-c1ccc2c(c1)OCCO2 | 5 | 0 | -1 | 0
Clc1cccc(Cl)c1/C=N\Nc1nccs1 | 10 | -5 | 6 | /
COc1ccc(CNC(=O)c2ccc(Br)cc2)cc1 | / | / | / | 5
Cc1ccc(N/C=C/C(=O)c2ccco2)c(O)c1 | 3 | 53 | ? | 56*
O=C(O)c1ccccc1NN=Cc1ccccc1 | 3 | 40 | / | 61*
COc1ccc(-c2cc3cc4c(cc3cn2)OCO4)cc1 | 7 | 22 | -32 | 37*
Cc1ccc(S(=O)(=O)Nc2ccc3c(c2)C(=O)N([C@H](C)CO)C[C@@H](C)[C@H](CN(C)Cc2ccc(Cl)c(Cl)c2)O3)cc1 | 75* | / | 3 | /
Oc1ccc(/C=C/c2cc(O)cc(O)c2)cc1 | 7 | 104* | -3 | 0
CCC(CC)C(=O)c1c[nH]c(C(=O)NCC2CCCO2)c1 (centres undefined) | 107* | 9 | -7 | /
C[C@@H]1CN([C@H](C)CO)C(=O)Cc2cc(NS(=O)(=O)c3ccc(Cl)cc3)ccc2O[C@H]1CN(C)Cc1ccccc1 | 96* | / | 5 | /
N#C/C(=C/c1ccc(N2CCCCC2)cc1)c1cccc(F)c1 | -13 | 21 | 66* | 33*
Cn1cccc1C(=O)OCC(=O)Nc1ccc2c(c1)OCCO2 | / | 4 | / | 49*
C#CCn1cnc2c(cnn2-c2ccc(C)c(C)c2)c1=O | 8 | 66 | 66* | /
SMILES | C2C12 statin | MITF act | esBAF inh | Wnt act
COc1ccc(NC(=S)N2CCC(C(O)(c3ccccc3)c3ccccc3)CC2)cc1 | / | -10 | / | /
O=C(NCCC1=CCCCC1)c1cc(COc2c(F)cccc2F)on1 | -15 | 16 | 14 | 1
O=C1N=C(N2CCCCC2)S/C1=C\c1ccc(Cl)cc1 | 10 | / | 29 | 2
COc1ccc(NC(=O)N(C)C[C@@H]2Oc3ccc(NC(=O)Nc4cccc5ccccc45)cc3CC(=O)N([C@@H](C)CO)C[C@H]2C)cc1 | 8 | / | 1 | /
Cc1ccc(Sc2cc(NCCCO)c([N+](=O)[O-])c3nonc23)cc1 | 102* | -12 | -17 | -3
O=C(NNC(=S)Nc1ccccc1)C1CC1 | -4 | 6 | -4 | /
Cc1cccc(C)c1N1C(=O)CC(N(O)c2ccccc2)C1=O (centres undefined) | 15 | 10 | -4 | -6
O=C(Nc1nnc(-c2cccnc2)s1)c1cccs1 | -6 | -7 | 30 | 15
CCCC(=O)N1CCC1(C)C(=O)Nc1ccccc1-c1ccccc1 (centres undefined) | 11 | / | -5 | -6
O=C1/C(=C/c2ccccc2)CCC1C1CCCC1 (centres undefined) | -7 | 68 | 24 | 7
Cc1csc(NC(=O)c2ccc(N3CCCC3=O)cc2)n1 | / | -41 | / | 35*
Cc1c(NC(=O)c2ccc([N+](=O)[O-])o2)cccc1-c1nc2ncccc2o1 | 107* | -77 | 3 | -2
Cc1nn(-c2ccccc2)c(C)c1C(=O)NCCc1ccccc1 | 1 | 88* | 24 | -4
O=C(Nc1ccc(F)cc1)N[C@@H]1CC[C@@H](CC(=O)N2CCOCC2)O[C@@H]1CO | -6 | / | 0 | /
CC(=O)Nc1nc(COc2ccc3ccccc3c2)cs1 | 6 | 65 | 31 | 55*
COc1ccc2nc(NC(=O)CCNC(=O)c3ccco3)sc2c1 | 8 | 110* | 45* | 42*
COc1ccc(OCC(=O)Nc2nc3ccccc3[nH]2)cc1 | 74* | 55 | 49* | /
COCC#Cc1cnc2c(c1)C(=O)N([C@@H](C)CO)C[C@H](C)[C@H](CN(C)C(=O)CCN1CCCCC1)O2 | -2 | / | 1 | /
O=C1/C(=C/c2ccco2)Cc2ccccc21 | / | 22 | / | ?
O=[N+]([O-])c1ccccc1/C=N/N1CCN(c2ccccn2)CC1 | -3 | / | 60* | 15
C[C@@H]1CN([C@H](C)CO)C(=O)c2cc(-c3ccc(F)cc3)cnc2O[C@H]1CN(C)C(=O)c1ccncc1 | -116 | / | / | /
CCCN1C[C@@H](C)[C@H](OC)CN(C)C(=O)c2cc(NC(=O)c3ccccc3F)ccc2OC[C@@H]1C | 10 | / | 2 | /
C/C=C/c1cnc2c(c1)C(=O)N([C@H](C)CO)C[C@@H](C)[C@@H](CN(C)C(=O)NCCC)O2 | -4 | / | 0 | /
CCCCC(C(=O)NC(=O)NCc1ccccc1)N1C(=O)c2ccccc2C1=O (centres undefined) | 2 | 7 | -6 | 2
COc1cccc(-n2cc3c(=O)n(C)c(=O)n(C)c3c2)c1 | 4 | 18 | 48* | /
CN1C(=O)c2cc(NC(=O)C3CC3)ccc2OC[C@H]2O[C@H](CC(=O)NC3CCC3)CC[C@@H]21 | -61 | / | -10 | /
Fc1ccc(Nc2ccc(-c3ccc(F)cc3)nn2)cc1 | / | 54 | / | 2
Cc1cc(C)n(-c2nnc(NC34CC5CC(CC(C5)C3)C4)nn2)n1 | 9 | 138* | 58* | /
COc1ccc(-c2csc(CCn3nc(C)cc3C)n2)cc1 | / | 6 | / | 0
C/C=C/c1ccc2c(c1)O[C@@H](CN(C)C(=O)C1CC1)[C@H](C)CN([C@@H](C)CO)S2(=O)=O | 23 | / | 4 | /
